Reference: PubChem BioAssay AID652120 (NMMLSC, 2013)
The source made the active and inactive calls.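 The calls were made as follows: active = viability below 50% at the top dose and a half-maximal effect concentration under 10 µM; inactive = the rest.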

Test: NIH 3T3 cell cytotoxicity, dose response, cytotoxicity control for AML myeloid differentiation project, CellTiter-Glo, Powder Set01 subset01 (AID 652120)
Conditions: NIH 3T3 viability, ATP luminescence (CellTiter-Glo); series mostly up to 10 µM

Compound	outcome
O=C(CCNC(=O)c1ccc(Cl)cc1)NC1CCCc2ccccc21 (stereo not drawn)	inactive
O=C(O)c1cccnc1Nc1ccc(Cl)cc1	inactive
Cc1ccc(Nc2nc(=O)c3cccnc3s2)c(Br)c1	inactive
